# Measured values as given in ChEMBL document CHEMBL3988442, “University of Dundee, Small-Polar-MMV Screening Library” (2021).
# For some of these results: Results with a measured potency or affinity are listed apart.
# Experiments:
# Parameters in all cases: scale not given: direction of the effect not stated beside the values
# [1] = target: Protein translocase subunit SecA (Escherichia coli (strain K12)) (UniProt P10408); test: Assay to Identify E. coli SecA ATPase Inhibitors; format: functional; conditions: 30 µM
# [2] = target: T1, Ubiquitin-activating enzyme e1, putative (Leishmania donovani (strain BPK282A1)) (UniProt E9BSI1); test: Leishmania donovani Ubiquitin Activating Enzyme (LdE1); format: functional; conditions: 30 µM
# T1 sequence (whole entry): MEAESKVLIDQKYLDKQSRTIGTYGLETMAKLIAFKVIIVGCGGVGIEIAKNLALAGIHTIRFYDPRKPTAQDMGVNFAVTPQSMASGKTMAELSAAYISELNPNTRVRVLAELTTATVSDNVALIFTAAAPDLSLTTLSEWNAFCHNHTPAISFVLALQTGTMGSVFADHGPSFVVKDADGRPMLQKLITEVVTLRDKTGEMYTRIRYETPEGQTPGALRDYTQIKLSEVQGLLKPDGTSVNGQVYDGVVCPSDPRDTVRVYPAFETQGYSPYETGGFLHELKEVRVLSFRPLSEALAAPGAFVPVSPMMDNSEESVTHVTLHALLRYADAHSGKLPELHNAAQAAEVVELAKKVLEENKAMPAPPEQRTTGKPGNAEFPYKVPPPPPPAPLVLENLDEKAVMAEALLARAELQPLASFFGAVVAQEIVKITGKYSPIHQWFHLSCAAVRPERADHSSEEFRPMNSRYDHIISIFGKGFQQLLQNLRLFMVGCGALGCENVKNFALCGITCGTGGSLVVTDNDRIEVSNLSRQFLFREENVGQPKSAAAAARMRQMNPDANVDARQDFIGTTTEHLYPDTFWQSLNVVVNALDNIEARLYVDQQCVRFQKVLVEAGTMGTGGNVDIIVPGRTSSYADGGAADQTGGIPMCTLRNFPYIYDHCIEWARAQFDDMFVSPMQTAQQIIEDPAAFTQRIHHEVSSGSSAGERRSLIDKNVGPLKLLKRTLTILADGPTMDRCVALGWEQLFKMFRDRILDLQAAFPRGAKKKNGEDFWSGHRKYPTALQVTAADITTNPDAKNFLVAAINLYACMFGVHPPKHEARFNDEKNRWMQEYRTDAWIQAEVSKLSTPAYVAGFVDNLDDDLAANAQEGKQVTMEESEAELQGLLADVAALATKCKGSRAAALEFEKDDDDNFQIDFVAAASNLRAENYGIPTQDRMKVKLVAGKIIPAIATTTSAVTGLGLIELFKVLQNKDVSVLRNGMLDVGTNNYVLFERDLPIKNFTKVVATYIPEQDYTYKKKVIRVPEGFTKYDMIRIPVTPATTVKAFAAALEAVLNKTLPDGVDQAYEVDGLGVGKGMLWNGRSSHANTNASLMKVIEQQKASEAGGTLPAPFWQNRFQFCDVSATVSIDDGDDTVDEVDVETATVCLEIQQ
# [3] = target: AMP-activated protein kinase, AMPK (Homo sapiens) (UniProt P54646+O43741+P54619+Q9UGJ0+Q9Y478+Q13131+Q9UGI9); test: AMP-dependent Kinase enzyme assay. An in vitro enzyme assay that detects ADP turnover that is directly proportional to AMPK activity. This uses naive AMPK that is activated during the assay with MK-8722; format: functional; conditions: 30 µM
# [4] = target: Sialic acid-binding Ig-like lectin 9 (Homo sapiens) (UniProt Q9Y336); test: Hs-Siglec9 ALPHAscreen SOP 20170721; conditions: 10 µM
# [5] = test system: Trypanosoma cruzi; test: Trypanosoma cruzi phosphomannomutase and mannose-1-phosphate guanylyltransferase assay; format: functional; conditions: 10 µM
# [6] = target: T2, Arginase-2, mitochondrial (Homo sapiens) (UniProt P78540); test: in vitro enzyme assay to detect the production of urea directly proportional to the activity of Arginase II; format: functional; conditions: 33.3 µM; further: in the data most compounds retested in dose-response had high values
# T2 sequence (whole entry): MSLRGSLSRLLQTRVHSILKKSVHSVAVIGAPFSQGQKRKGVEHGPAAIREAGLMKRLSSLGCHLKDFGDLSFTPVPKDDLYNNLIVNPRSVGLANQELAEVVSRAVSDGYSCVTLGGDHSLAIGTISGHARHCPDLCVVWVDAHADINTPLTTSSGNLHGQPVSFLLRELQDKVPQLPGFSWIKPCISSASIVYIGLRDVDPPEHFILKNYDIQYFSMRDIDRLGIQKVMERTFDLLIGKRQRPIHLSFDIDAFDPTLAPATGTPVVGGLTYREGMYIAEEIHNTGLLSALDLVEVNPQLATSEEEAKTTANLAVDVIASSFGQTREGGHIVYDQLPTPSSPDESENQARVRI
# [7] = target: T3, Proteasome subunit beta (Trypanosoma cruzi) (UniProt O96673); test: Trypanosoma cruzi proteasome chymotrypsin-like activity (TcProtChymo) assay.; further: in the data most compounds retested in dose-response had high values; format: functional; conditions: 9.37 µM
# T3 sequence (whole entry): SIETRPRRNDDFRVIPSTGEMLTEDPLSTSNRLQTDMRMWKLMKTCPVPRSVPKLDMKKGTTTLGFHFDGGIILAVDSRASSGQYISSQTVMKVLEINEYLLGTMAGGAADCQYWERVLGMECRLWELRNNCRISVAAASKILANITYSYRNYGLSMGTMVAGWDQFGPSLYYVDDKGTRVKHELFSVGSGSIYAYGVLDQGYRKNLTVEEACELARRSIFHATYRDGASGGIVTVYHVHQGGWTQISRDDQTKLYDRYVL
# [8] = species on record: Homo sapiens; test: To identify inhibition of the IFN signalling (Jak-Stat) pathway via expression of an eGFP reporter gene under the control of an IFN-stimulated response element (ISRE) containing MxA promoter.; format: functional; conditions: 30 µM
# [9] = target: T4, Tyrosyl-tRNA synthetase, putative (Trypanosoma cruzi (strain CL Brener)) (UniProt Q4DSP6); test: Trypanosoma cruzi tyrosyl tRNA synthetase (TcYRS) _High Tyrosine SOP; format: functional; conditions: 30 µM; further: in the data most compounds retested in dose-response had high values
# T4 sequence (whole entry): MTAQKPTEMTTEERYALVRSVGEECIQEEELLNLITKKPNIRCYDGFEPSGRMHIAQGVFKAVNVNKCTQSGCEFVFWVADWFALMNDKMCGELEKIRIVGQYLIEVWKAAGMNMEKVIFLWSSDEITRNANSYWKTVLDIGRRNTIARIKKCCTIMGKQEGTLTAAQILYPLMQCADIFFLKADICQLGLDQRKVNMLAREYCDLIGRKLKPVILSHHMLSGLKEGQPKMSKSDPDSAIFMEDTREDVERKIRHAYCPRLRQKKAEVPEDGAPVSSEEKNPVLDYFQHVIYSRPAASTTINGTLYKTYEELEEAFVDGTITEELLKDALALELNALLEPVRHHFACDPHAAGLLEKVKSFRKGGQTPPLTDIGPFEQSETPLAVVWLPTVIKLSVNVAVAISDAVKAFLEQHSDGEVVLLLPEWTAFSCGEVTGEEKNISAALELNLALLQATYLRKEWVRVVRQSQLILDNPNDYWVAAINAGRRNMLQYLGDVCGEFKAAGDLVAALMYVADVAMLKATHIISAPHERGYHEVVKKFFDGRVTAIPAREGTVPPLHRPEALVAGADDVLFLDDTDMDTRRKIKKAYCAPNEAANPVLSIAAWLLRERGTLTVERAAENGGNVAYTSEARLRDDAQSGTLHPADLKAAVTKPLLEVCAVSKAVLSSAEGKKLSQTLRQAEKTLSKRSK
# [10] = target: T4, Tyrosyl-tRNA synthetase, putative (Trypanosoma cruzi (strain CL Brener)); test: Trypanosoma cruzi tyrosyl tRNA synthetase (TcYRS) SOP; format: functional; conditions: 30 µM
# [11] = target: Chromo domain-containing protein 1 (Saccharomyces cerevisiae (strain ATCC 204508 / S288c) (Baker's yeast)) (UniProt P32657); test: ScCHD-1 Enzyme Inhibition Assay; format: functional; conditions: 30 µM; further: in the data most compounds retested in dose-response had high values
# Chain of Chromo domain-containing protein 1 (Saccharomyces cerevisiae (strain ATCC 204508 / S288c) (Baker's yeast)) (P32657 whole entry, the tested form may be a part): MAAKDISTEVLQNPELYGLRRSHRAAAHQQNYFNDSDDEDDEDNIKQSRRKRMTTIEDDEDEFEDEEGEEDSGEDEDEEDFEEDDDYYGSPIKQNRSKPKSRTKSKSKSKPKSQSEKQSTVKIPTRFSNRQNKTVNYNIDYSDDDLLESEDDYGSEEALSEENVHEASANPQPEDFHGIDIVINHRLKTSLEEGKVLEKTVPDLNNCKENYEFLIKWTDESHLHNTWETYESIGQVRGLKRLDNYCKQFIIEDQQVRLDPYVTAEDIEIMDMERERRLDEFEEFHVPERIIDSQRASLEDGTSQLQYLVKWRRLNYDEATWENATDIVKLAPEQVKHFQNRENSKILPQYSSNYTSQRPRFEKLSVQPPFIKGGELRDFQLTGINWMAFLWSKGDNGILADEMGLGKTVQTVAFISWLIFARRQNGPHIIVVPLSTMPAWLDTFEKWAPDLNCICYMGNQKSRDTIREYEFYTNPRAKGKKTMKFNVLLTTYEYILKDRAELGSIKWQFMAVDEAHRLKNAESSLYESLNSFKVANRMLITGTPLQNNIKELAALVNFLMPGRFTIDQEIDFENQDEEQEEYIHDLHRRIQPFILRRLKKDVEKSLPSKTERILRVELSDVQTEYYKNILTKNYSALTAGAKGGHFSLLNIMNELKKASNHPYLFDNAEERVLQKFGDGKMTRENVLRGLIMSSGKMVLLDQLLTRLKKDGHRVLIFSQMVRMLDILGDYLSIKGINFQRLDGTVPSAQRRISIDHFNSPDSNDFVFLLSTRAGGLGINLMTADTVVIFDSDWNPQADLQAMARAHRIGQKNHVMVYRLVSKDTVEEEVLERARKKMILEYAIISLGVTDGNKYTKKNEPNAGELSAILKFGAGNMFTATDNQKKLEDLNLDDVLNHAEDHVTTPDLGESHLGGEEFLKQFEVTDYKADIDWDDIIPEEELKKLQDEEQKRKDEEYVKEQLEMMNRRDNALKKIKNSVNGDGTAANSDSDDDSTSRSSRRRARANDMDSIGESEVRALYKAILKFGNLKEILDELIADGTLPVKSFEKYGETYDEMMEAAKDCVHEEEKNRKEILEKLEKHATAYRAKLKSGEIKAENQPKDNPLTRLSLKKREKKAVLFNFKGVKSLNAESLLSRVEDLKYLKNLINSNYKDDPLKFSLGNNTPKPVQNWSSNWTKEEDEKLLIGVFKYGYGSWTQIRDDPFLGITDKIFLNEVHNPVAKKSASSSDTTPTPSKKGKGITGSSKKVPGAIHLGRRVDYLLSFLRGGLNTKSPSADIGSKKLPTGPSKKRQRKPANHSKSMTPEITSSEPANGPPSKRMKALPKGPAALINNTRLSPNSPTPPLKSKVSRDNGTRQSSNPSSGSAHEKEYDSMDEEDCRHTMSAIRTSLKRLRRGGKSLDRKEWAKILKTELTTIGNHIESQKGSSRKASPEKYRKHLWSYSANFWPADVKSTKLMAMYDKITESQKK
# Chain of Protein translocase subunit SecA (Escherichia coli (strain K12)) (P10408 whole entry): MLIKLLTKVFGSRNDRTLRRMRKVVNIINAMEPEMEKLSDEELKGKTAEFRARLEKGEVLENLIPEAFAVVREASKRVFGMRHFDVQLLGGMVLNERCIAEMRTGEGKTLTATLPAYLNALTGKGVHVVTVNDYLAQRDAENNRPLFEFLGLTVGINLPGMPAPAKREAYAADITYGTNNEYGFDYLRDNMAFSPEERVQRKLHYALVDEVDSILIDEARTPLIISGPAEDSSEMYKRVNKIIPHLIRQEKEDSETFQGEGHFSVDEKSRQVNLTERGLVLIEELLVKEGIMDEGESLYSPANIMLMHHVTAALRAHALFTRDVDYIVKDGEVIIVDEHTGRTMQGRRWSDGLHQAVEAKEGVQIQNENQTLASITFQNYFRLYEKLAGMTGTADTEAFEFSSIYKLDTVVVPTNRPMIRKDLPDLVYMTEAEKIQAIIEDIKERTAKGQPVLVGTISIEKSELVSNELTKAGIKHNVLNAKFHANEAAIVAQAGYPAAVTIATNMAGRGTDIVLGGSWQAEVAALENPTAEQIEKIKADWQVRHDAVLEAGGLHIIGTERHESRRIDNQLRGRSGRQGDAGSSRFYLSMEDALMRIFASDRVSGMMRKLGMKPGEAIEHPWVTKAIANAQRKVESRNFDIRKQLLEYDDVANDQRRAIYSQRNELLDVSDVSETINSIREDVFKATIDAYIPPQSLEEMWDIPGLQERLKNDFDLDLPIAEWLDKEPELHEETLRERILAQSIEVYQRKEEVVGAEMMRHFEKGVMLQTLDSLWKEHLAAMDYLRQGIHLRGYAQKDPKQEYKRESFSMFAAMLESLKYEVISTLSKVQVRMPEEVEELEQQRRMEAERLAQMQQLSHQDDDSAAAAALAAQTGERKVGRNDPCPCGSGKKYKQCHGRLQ
# Chain of Sialic acid-binding Ig-like lectin 9 (Homo sapiens) (Q9Y336 whole entry): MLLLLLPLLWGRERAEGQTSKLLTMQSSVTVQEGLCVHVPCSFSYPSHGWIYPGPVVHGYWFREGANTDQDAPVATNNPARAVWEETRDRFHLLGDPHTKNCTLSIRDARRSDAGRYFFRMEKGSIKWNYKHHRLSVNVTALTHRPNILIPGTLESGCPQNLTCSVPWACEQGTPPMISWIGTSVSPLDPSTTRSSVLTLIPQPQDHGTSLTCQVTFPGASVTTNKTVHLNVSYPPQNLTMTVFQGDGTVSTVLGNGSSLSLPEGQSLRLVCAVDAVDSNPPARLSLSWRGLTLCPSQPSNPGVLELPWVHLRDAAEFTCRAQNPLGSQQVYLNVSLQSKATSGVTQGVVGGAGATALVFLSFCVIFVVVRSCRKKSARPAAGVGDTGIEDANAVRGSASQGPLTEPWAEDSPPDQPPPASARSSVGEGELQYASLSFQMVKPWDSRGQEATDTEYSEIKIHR
Compound,Percent Effect [1],Percent Effect [2],Percent Effect [3],Percent Effect [4],Percent Effect [5],Percent Effect [6],Percent Effect [7],Percent Effect [8],Percent Effect [9],Percent Effect [10],Percent Effect [11]
Cc1cccnc1NC(=O)C1CCCN1Cc1ccccc1 (stereo not drawn),-3.6%,2.67%,-2.13%,-2.53%,-9.06%,-3.12%,21.3%,16.8%,0.546%,-1.24%,-9.24%
Cc1ncsc1C(=O)N1CCCN(Cc2cscn2)CC1,-2.64%,5.2%,1.53%,0.904%,3.82%,-1.9%,-3.8%,-3.73%,6.67%,9.41%,-14.3%
Cc1ccsc1CNc1cc(N2CCCC2CO)ncn1 (stereo not drawn),-9.04%,11.4%,-19.2%,6.66%,1.33%,-1.07%,8.23%,12.1%,0%,17.7%,-31%
c1ccc2sc(CN3CCCC3c3noc(C4CC4)n3)nc2c1 (stereo not drawn),-2.02%,-13.5%,-1.08%,-2.6%,-2.88%,0.185%,0%,9.41%,8.91%,23.2%,6.83%
COc1cccc2cc(CNCc3ccnc(N4CCOCC4)c3)oc12,-5.63%,0%,-16.9%,3.48%,-6.7%,-6.41%,10.6%,26.6%,1.48%,-11.1%,3.15%
Cc1ccc(C(=O)N2CCN(CCCSCC#N)CC2)o1,-3.54%,-5.48%,1.04%,10.8%,1.98%,-2.4%,6.42%,18.1%,4.17%,11.1%,0.208%
COc1ccccc1OCCN1CCCC(c2noc(C3CC3)n2)C1 (stereo not drawn),-3.76%,0%,-2.32%,-0.399%,-2.24%,3.12%,5.41%,-3.11%,2.73%,6.17%,-4.48%
Cn1cnnc1S(=O)(=O)C1CCN(S(=O)(=O)c2c(Cl)cccc2Cl)CC1,-1.95%,0%,5.5%,-4.3%,-1.76%,-2.27%,4.97%,6.49%,0%,0%,0.0853%
